From the supplement of paper PMC13380429

Tested on: Vero E6 infected with SARS-CoV-2
Assay: inhibition of SARS-CoV-2 cytopathic effect; higher = more antiviral protection, active = above 15
Conditions: 48 h

Measured: inhibition of SARS-CoV-2 cytopathic effect

Cc1ncc(C[n+]2csc(CCOP(=O)(O)OP(=O)(O)O)c2C)c(N)n1 [thiamine-pyrophosphate]
inactive: 1 nM 2.5% | 8.33 nM 1.37% | 100 nM -0.57% | 833.33 nM 2.37% | 10000 nM 0.01%

O=C(NC1CCN(CCc2c[nH]c3ccccc23)CC1)c1ccccc1 [indoramin]
inactive: 1 nM 0.38% | 8.33 nM 1.24% | 100 nM 0.6% | 833.33 nM -1.28% | 10000 nM -4.57%

Cc1c(N(C)C)c(=O)n(-c2ccccc2)n1C [amidopyrine]
inactive: 1 nM -14.8% | 8.33 nM -9.18% | 100 nM -12% | 833.33 nM -13.2% | 10000 nM -11.7%

O=C1O[C@H]([C@@H](O)CO)C([O-])=C1O.[Na+] [sodium-ascorbate]
inactive: 1 nM -1.43% | 8.33 nM 0.79% | 100 nM 0.39% | 833.33 nM 1.19% | 10000 nM 2.74%

C=C(NC(=O)C(=C)NC(=O)c1csc(C2=N[C@@H]3c4csc(n4)[C@H]4NC(=O)c5csc(n5)[C@H]([C@](C)(O)[C@@H](C)O)NC(=O)[C@H]5CSC(=N5)/C(=C/C)NC(=O)[C@H]([C@@H](C)O)NC(=O)c5csc(n5)[C@]3(CC2)NC(=O)[C@H](C)NC(=O)C(=C)NC(=O)[C@H](C)NC(=O)[C@H]([C@@H](C)CC)N[C@@H]2C=Cc3c([C@H](C)O)cc(nc3[C@H]2O)C(=O)O[C@@H]4C)n1)C(N)=O [thiostrepton]
inactive: 1 nM -2.64% | 8.33 nM -1.12% | 100 nM -4.03% | 833.33 nM 1.58% | 10000 nM 7.51%

CN1CCN2c3c(cccc31)[C@@H]1CN(CCCC(=O)c3ccc(F)cc3)CC[C@@H]12 [lumateperone]
inactive: 1 nM -2.67% | 8.33 nM 2.96% | 100 nM 2.88% | 833.33 nM 2.75% | 10000 nM 2.86%

C[C@@H]1CN(Cc2ccc(F)cc2)[C@@H](C)CN1C(=O)c1cc2c(C(=O)C(=O)N(C)C)cn(C)c2cc1Cl [talmapimod]
inactive: 1 nM -1.36% | 8.33 nM -0.66% | 100 nM -2.57% | 833.33 nM -0.03% | 10000 nM -1.11%

Cc1cc(N2CCOCC2)cc2[nH]c(-c3c(NC[C@@H](O)c4cccc(Cl)c4)cc[nH]c3=O)nc12
inactive: 1 nM -1.74% | 8.33 nM -0.03% | 100 nM -2.39% | 833.33 nM -2.43% | 10000 nM -13.9%

COc1cc2nc(N3CCN(C(=O)COc4c(OC)cccc4C(C)C)CC3)nc(N)c2cc1OC
inactive: 1 nM 0.49% | 8.33 nM 0.12% | 100 nM 3.19% | 833.33 nM 3.59% | 10000 nM 1.29%

O=C(NCCN1CCN(c2ncccn2)CC1)C12CC3CC(CC(C3)C1)C2 [adatanserin]
inactive: 1 nM -1.23% | 8.33 nM 0.62% | 100 nM -2.77% | 833.33 nM 2.26% | 10000 nM -1.99%

O=C(O)c1nc(=O)[nH]c(=O)[nH]1 [oxonic-acid]
inactive: 1 nM -6.02% | 8.33 nM -2.79% | 100 nM 1.25% | 833.33 nM 0.64% | 10000 nM -0.52%

CCOC(=O)c1ccc(OC(=O)CCCCCNC(=N)N)cc1 [gabexate]
inactive: 1 nM -0.03% | 8.33 nM -1.96% | 100 nM 1.38% | 833.33 nM 3.6% | 10000 nM 3.31%

Cc1nc(NC(=O)N2CCC[C@H]2C(N)=O)sc1-c1ccnc(C(C)(C)C(F)(F)F)c1 [alpelisib]
inactive: 1 nM 2.4% | 8.33 nM 0.48% | 100 nM 0.01% | 833.33 nM -1.87% | 10000 nM 0.02%

CC(COc1ccccc1)NC(C)C(O)c1ccc(O)cc1 (stereo not given) [isoxsuprine]
inactive: 1 nM 0.69% | 8.33 nM 2% | 100 nM -0.95% | 833.33 nM 1.95% | 10000 nM -1.14%

CC12CCC(C(=O)N(CCCCN3CCN(c4ccccn4)CC3)C1=O)C2(C)C (stereo not given) [piricapiron]
inactive: 1 nM -2.91% | 8.33 nM -0.34% | 100 nM -1.87% | 833.33 nM 0.95% | 10000 nM 1.64%

C[N+](C)(CCOc1ccccc1)Cc1ccccc1 [bephenium-hydroxynaphthoate]
inactive: 1 nM 2.11% | 8.33 nM 0.87% | 100 nM 0.58% | 833.33 nM 0.22% | 10000 nM -0.72%

O=P(O)(O)C(O)(Cc1cnc2ccccn12)P(=O)(O)O [minodronic-acid]
inactive: 1 nM -2.81% | 8.33 nM -1.07% | 100 nM -0.4% | 833.33 nM 2.46% | 10000 nM -1.52%

NC1=N[C@@]2(c3cc(NC(=O)c4ccc(F)cn4)ccc3F)COC[C@H]2CS1
inactive: 1 nM -3.54% | 8.33 nM -0.32% | 100 nM -4.37% | 833.33 nM -2.3% | 10000 nM -4.47%

Cc1cccc(/C=C/c2ccccc2)n1
inactive: 1 nM 3.85% | 8.33 nM -0.34% | 100 nM -0.78% | 833.33 nM -1.72% | 10000 nM -2.74%

Cc1nn(C)c2c1C(c1ccc(C(F)(F)F)cc1)C(C#N)=C(N)O2 (stereo not given)
inactive: 1 nM -1.05% | 8.33 nM -1.78% | 100 nM -1.6% | 833.33 nM -1.63% | 10000 nM 2.56%

Cn1nccc1Nc1nccc(-c2ccn([C@H](CO)c3ccc(Cl)c(F)c3)c(=O)c2)n1
inactive: 1 nM 0.72% | 8.33 nM 0.13% | 100 nM -0.395% | 833.33 nM -5.82% | 10000 nM -9.29%

COc1ccc(CNC(=O)/C=C/c2ccc3[nH]cc(CCN(C)C)c3c2)cc1
inactive: 1 nM 2.58% | 8.33 nM 0.05% | 100 nM 1.04% | 833.33 nM 1.72% | 10000 nM 2.86%

CC(=O)c1ccc2c(c1)[C@H](NC(=O)c1ccc(F)c(Cl)c1)[C@H](O)C(C)(C)O2 [tonabersat]
inactive: 1 nM -2.31% | 8.33 nM -1.2% | 100 nM -0.8% | 833.33 nM 1.11% | 10000 nM -2.32%

CO/N=C(\C(=O)N[C@@H]1C(=O)N2C(C(=O)OCOC(=O)C(C)(C)C)=C(/C=C\c3scnc3C)CS[C@H]12)c1csc(N)n1 [cefditoren-pivoxil]
inactive: 1 nM -0.67% | 8.33 nM -0.15% | 100 nM -2.07% | 833.33 nM -1.49% | 10000 nM -0.51%

CC1(C)S[C@@H]2[C@H](NC(=O)[C@H](N)c3ccccc3)C(=O)N2[C@H]1C(=O)O [ampicillin]
inactive: 1 nM 0.57% | 8.33 nM 1.76% | 100 nM -0.8% | 833.33 nM -1.53% | 10000 nM 0.38%
